# Measured values reported in paper PMC3218832.
# Key:
# Assay in all cases: protein binding microarray; high values mean tight binding
# Conditions in all cases: dsDNA, one strand shown
# RELARELA (p65 homodimer) = RELARELA (p65 homodimer) (Homo sapiens, UniProt Q04206 1-307)
# p50p50 homodimer = p50p50 homodimer (Homo sapiens, UniProt P19838 7-356)
# p52p52 homodimer = target: T1, p52p52 homodimer (Homo sapiens, UniProt Q00653 4-332)
# T1 sequence: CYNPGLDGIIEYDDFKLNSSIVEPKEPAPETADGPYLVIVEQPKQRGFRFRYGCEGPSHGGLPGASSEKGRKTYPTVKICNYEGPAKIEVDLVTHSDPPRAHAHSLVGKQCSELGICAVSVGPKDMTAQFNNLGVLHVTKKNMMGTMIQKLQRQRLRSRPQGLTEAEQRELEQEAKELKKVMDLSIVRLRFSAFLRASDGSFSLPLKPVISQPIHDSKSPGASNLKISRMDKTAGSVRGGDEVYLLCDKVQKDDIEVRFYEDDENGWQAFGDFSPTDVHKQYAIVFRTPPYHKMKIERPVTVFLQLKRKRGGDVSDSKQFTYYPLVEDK
# [1] = target: RELA (p65) subunit of heterodimer;p50 subunit (Homo sapiens;Homo sapiens, UniProt Q04206;P19838 1-307;7-356)
# Chain of RELA (p65) subunit of heterodimer;p50 subunit (Q04206 1-307, chain 1 of 2): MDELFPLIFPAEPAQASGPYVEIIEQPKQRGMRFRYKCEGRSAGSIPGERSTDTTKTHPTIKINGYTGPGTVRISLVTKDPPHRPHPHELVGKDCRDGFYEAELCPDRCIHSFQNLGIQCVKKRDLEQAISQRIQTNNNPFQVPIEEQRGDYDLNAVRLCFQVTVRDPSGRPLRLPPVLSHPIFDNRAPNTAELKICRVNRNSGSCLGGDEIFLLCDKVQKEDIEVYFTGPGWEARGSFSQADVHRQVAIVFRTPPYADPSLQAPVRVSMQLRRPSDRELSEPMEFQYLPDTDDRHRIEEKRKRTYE
# Chain of RELA (p65) subunit of heterodimer;p50 subunit (P19838 7-356, chain 2 of 2): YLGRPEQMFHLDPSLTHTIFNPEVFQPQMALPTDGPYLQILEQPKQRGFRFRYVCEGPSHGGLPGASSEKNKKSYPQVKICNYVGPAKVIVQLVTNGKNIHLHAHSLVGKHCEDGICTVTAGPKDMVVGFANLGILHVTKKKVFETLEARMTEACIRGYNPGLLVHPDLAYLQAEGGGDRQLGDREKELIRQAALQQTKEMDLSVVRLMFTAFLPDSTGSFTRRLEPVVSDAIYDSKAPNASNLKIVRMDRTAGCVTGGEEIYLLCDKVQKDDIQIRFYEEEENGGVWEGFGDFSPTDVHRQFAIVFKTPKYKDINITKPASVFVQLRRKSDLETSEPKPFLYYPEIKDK
# [2] = target: RELA (p65) subunit of heterodimer;p52 subunit (Homo sapiens;Homo sapiens, UniProt Q04206;Q00653 1-307;4-332)
# RELB subunit;p50 subunit = RELB subunit;p50 subunit (Homo sapiens;Homo sapiens, UniProt Q01201;P19838 120-401;7-356)
# RELB subunit;p52 subunit = target: T2, RELB subunit;p52 subunit (Homo sapiens;Homo sapiens, UniProt Q01201;Q00653 120-401;4-332)
# T2 sequence 1: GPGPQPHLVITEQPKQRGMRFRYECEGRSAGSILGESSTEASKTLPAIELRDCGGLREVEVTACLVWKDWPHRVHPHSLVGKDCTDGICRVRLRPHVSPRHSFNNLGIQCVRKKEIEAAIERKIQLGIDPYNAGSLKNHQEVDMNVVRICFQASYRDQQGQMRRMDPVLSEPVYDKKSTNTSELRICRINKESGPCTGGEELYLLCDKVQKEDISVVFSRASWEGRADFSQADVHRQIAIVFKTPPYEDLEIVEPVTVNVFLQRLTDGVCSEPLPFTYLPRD
# T2 sequence 2: T1 sequence
# [3] = target: C-Rel subunit;p50 subunit (Homo sapiens;Homo sapiens, UniProt Q04864;P19838 1-285;7-356)
# [4] = target: T3, C-Rel subunit;p52 subunit (Homo sapiens;Homo sapiens, UniProt Q04864;Q00653 1-285;4-332)
# T3 sequence 1: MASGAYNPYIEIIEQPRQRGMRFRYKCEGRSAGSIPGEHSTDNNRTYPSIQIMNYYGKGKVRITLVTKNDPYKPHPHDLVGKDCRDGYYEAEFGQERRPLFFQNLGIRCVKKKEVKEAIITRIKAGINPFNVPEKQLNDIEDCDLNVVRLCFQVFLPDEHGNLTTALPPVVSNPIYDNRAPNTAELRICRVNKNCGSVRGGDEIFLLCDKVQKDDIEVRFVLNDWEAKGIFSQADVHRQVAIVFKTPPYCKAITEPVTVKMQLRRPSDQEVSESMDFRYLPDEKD
# T3 sequence 2: T1 sequence
# Chain of RELARELA (p65 homodimer) (Q04206 1-307): as the sequence (Q04206 1-307, chain 1 of 2) above
# Chain of p50p50 homodimer (P19838 7-356): as the sequence (P19838 7-356, chain 2 of 2) above
Sequence,binding signal (RELARELA (p65 homodimer)) [z-score],binding signal (p50p50 homodimer) [z-score],binding signal (p52p52 homodimer) [z-score],binding signal [1] [z-score],binding signal [2] [z-score],binding signal (RELB subunit;p50 subunit) [z-score],binding signal (RELB subunit;p52 subunit) [z-score],binding signal [3] [z-score],binding signal [4] [z-score]
GAATTCCTCCC,0.897,-0.0187,-0.00969,0.17,0.0178,-0.14,-0.0714,0.325,0.177
AAATTGTCCCT,0.833,1.43,1.92,1.28,1.26,1.61,1.7,1.14,1.11
GGGTGTTCCCC,1.97,0.783,3.21,2.14,2.7,2.21,2.06,1.68,2.56
CAGTAGCTCCT,-0.468,-1.98,-0.806,-1.09,-1.13,-1.24,-1.1,-1.72,-1.02
CAAGGTACCCT,-0.567,-0.267,-0.0886,-0.499,-0.317,-0.0446,-0.391,-0.833,-0.57
AAATAGATCCC,-0.751,-0.68,-0.334,-0.662,-0.554,-0.403,-0.661,-0.87,-0.679
AAATTTTTCCC,3.12,1.2,1.17,1.78,1.37,1.03,1.38,1.97,1.31
CGGGGGGTCCC,0.448,0.975,2.05,1.38,1.59,1.28,1.67,1.04,1.59
AGAAAACTCCC,1.36,1.03,0.9,1.14,0.979,1.35,0.74,0.654,0.947
GAGTGCGCCCC,-0.402,-0.17,-0.0852,-0.178,0.0378,-0.305,-0.0411,-0.0592,-0.0203
GGATGATTCCT,0.0919,-1.32,-0.648,-0.708,-0.749,-0.941,-0.913,-0.706,-0.54
GAAGAAATCCC,1.23,0.872,0.93,0.96,0.759,0.876,0.618,0.892,0.641
CAGTGGTCCCC,-0.00968,0.538,0.29,0.247,0.212,0.612,0.412,0.329,0.0114
CGATTGACCCC,-0.827,-0.753,-0.367,-0.579,-0.288,-0.398,-0.411,-0.541,-0.184
GAGAAGCCCCT,-0.384,1.19,1.26,1.3,1.14,1.22,1.41,0.87,0.78
AGGAAAGTCCC,2.97,0.984,2.54,2.16,1.77,1.45,1.93,2.17,2.89
GGAAACTCCCC,3.23,1.08,2.01,2.39,2.23,1.32,2.1,2.15,2.63
CAGGTCATCCT,-0.599,-1.84,-0.537,-1.21,-1.08,-1.24,-0.916,-1.52,-1.02
AGATAAGTCCC,0.485,1.11,0.806,1.13,0.806,1.2,0.954,0.899,0.335
AAGTACATCCC,0.78,-0.756,-0.37,-0.432,-0.425,-0.551,-0.549,-0.042,-0.446
GGAAGTATCCT,-0.066,-1.38,-0.457,-0.799,-0.877,-1.12,-0.866,-1.09,-0.681
GAGTGCCCCCT,-0.00724,1.11,0.614,0.954,0.871,0.913,1.16,0.836,0.745
GAATAGCTCCC,-0.473,-0.795,-0.577,-0.627,-0.84,-0.753,-0.873,-1.16,-0.82
AGATTCGCCCC,0.366,0.156,0.127,0.288,0.219,0.292,0.48,0.611,-0.0556
GGGTTGGTCCT,-0.152,-1.58,-0.471,-0.621,-0.757,-0.889,-0.766,-1.12,-0.527
AGAGACCTCCC,-0.639,-0.985,-0.531,-0.592,-0.789,-0.533,-0.671,-0.845,-0.997
CAGGTTTCCCT,0.821,1.16,1.21,1.39,1.33,1.28,1.76,1.26,0.893
AGGTTGCTCCC,-0.396,-0.987,-0.528,-0.584,-0.648,-0.569,-0.67,-0.696,-0.587
GGAGAGCTCCT,-0.469,-1.71,-0.711,-1.01,-1.01,-1.17,-1.06,-1.65,-1.07
GGGGTACTCCT,0.917,0.595,0.756,0.47,0.851,0.471,0.712,0.395,0.674
